Results published in PubChem BioAssay (Tox21).
“And” between values parts separate entries of the source, which are not always exact repeats. Equal entries are not always repeated. Inconclusive results are not listed. Entries that show only a call come without a potency. More than one record can exist for a structure, and the calls need not agree. The source made the active and inactive calls. The call rests on the fitted dose curve; in most records, active means well fitted curve in the direction sought with a large enough effect in the repeat runs; inconclusive means weak or mixed curves; inactive means no such curve, though single readings can be large; an effect the other way counts as inactive or inconclusive.

What was measured:
[1] = Caspase-3/7 induction in HepG2 cells by small molecules, qHTS assay (AID 1346978); further: nearly all actives have a fitted effect of over 15% in size; further: potency means the concentration at half of the fitted maximal effect
In short: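 Caspase-3/7 induction was measured by Caspase-Glo 3/7 luminescence (30 min, room temperature) after a 17 hr compound exposure of wild-type HepG2 cells seeded at 2,000 per well and pre-incubated 5 hr.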

[2] = Caspase-3/7 induction in CHO-K1 cells by small molecules, qHTS cell viability counter screen (AID 1346979); further: nearly all actives have a fitted effect of over 35% in size; further: potency means the concentration at half of the fitted maximal effect
In short: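 Following a 5hr settling period, CHO-K1 cells at 1,500 per well received DMSO-dissolved compounds. Cell viability was quantified 16hr later by CellTiter-Fluor fluorescence, measured after 1hr with reagent at 37C.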

[3] = Caspase-3/7 induction in CHO-K1 cells by small molecules, qHTS assay (AID 1346980); further: nearly all actives have a fitted effect of over 15% in size
In short: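 Luminescent Caspase-Glo 3/7 read (30min, room temperature) quantified apoptosis induction. Cells were wild-type CHO-K1, treated with compound for 17hr at 37 C and 5% CO2.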

[4] = Caspase-3/7 induction in HepG2 cells by small molecules, qHTS cell viability counter screen (AID 1346981); further: nearly all actives have a fitted effect of over 30% in size; further: potency means the concentration at half of the fitted maximal effect
In short: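 Wild-type HepG2 cells (2,000/well) were allowed to settle for 5 hr at 37 C, 5% CO2, then dosed with compounds in DMSO by pin transfer. After 16 hr at 37 C, CellTiter-Fluor was added and fluorescence read 1 hr later.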

[5] = molecular target: Nuclear receptor subfamily 1 group I member 2 (Homo sapiens) (UniProt O75469); test: Human pregnane X receptor (PXR) small molecule agonists, qHTS assay (AID 1346982); further: nearly all actives have a fitted effect of over 35% in size; further: potency means the concentration at half of the fitted maximal effect
Nuclear receptor subfamily 1 group I member 2 (Homo sapiens), sequence (O75469 whole entry, looked up): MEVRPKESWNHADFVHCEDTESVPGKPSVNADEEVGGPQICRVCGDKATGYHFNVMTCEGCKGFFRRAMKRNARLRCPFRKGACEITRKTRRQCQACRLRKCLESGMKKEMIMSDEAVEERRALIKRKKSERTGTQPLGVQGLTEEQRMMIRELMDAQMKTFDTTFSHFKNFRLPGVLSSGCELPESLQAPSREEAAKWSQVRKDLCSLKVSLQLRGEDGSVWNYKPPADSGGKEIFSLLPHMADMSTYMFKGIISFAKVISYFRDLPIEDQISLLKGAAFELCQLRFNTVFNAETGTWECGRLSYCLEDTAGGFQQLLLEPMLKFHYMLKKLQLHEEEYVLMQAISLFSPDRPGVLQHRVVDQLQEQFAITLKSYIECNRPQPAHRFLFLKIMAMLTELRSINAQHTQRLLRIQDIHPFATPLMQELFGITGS
In short: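 PXR-Luc HepG2 cells (CYP3A4 promoter-driven luciferase) were seeded in medium with 5% charcoal-stripped FBS, left 5 hr at 37 C, then exposed to compounds in DMSO for 24 hr. Luminescence was read after ONE-Glo addition.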

[6] = molecular target: Nuclear receptor subfamily 1 group I member 2 (Rattus norvegicus) (UniProt Q9R1A7); test: Rat pregnane X receptor (rPXR) activation by small molecules, qHTS assay (AID 1346983); details: rPXR luciferase reporter cells, One-Glo luminescence, 24 h; max activation: stronger effect = higher value; further: nearly all actives have a fitted effect of over 20% in size; further: potency means the concentration at half of the fitted maximal effect
Nuclear receptor subfamily 1 group I member 2 (Rattus norvegicus), sequence (Q9R1A7 whole entry, looked up): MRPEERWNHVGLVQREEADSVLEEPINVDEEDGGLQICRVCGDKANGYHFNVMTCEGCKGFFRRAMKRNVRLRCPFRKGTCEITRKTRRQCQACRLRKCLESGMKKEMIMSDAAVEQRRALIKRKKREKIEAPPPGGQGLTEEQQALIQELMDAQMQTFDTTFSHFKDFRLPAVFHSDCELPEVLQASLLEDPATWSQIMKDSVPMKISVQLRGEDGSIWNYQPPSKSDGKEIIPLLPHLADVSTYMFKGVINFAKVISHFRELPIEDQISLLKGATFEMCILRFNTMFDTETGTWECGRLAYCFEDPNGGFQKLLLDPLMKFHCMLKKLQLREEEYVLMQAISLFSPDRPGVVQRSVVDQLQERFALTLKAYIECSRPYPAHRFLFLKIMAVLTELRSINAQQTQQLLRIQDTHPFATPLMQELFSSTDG
In short: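 Luminescent readout (One-Glo luciferase, 30 min room temperature) followed 24 hr compound treatment at 37 C of rPXR cells plated 2,000 per well and preincubated 5hr; qHTS format with compounds delivered in DMSO.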

[7] = molecular target: Nuclear receptor subfamily 1 group I member 2 (Homo sapiens) (UniProt O75469); test: CYP3A4 induction through human pregnane X receptor (PXR) by small molecules, qHTS assay (AID 1346984); further: nearly all actives have a fitted effect of over 40% in size
In short: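 DPX-2 cells (HepG2 co-transfected with PXR and CYP3A4 promoter-luciferase) treated with compounds 24 h at 37C; luciferin-IPA CYP3A4 substrate 3uM final added for 3 h, then One-Glo; luminescence read. qHTS format.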

[8] = molecular target: Nuclear receptor subfamily 1 group I member 2 (Homo sapiens) (UniProt O75469); test: Human pregnane X receptor (PXR) activation by small molecules, qHTS assay (AID 1346985); further: nearly all actives have a fitted effect of over 40% in size
In short: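 DPX-2 cells (HepG2 co-transfected with a PXR response element and a CYP3A4-promoter luciferase construct) were seeded at 2,000 per well, rested 5 hr at 37C, then exposed to DMSO-dissolved compounds for 24 hr. Activation was read as luciferase luminescence.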

[9] = molecular target: Cytochrome P450 2D6 (Homo sapiens) (UniProt P10635); test: Cytochrome P450 Family 2 Subfamily D Member 6 (CYP2D6) small molecule antagonists: luciferase reporter qHTS assay (AID 1671196); further: nearly all actives have a fitted effect of over 50% in size; further: potency means the concentration at half of the fitted maximal effect
Cytochrome P450 2D6 (Homo sapiens), sequence (P10635 whole entry, looked up): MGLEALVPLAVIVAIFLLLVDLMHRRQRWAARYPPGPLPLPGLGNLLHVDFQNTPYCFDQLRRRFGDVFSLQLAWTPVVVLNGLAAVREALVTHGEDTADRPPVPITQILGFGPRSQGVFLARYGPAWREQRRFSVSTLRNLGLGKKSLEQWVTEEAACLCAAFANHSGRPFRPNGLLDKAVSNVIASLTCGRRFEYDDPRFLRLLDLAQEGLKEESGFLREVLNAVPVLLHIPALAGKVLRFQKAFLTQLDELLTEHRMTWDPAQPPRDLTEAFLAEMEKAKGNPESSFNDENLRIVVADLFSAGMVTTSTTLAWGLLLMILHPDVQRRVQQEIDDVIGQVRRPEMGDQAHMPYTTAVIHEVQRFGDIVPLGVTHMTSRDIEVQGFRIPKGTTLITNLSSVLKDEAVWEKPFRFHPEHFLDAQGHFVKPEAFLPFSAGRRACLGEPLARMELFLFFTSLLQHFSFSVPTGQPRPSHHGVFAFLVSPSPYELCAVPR
In short: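 CYP2D6 enzyme–substrate mix was held with compound for 10 min at room temperature, then NADPH regeneration solution was added and the reaction ran 1 h at room temperature. Luciferin product was detected by luminescence after 20 min with detection reagent.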

[10] = molecular target: Cytochrome P450 2C19 (Homo sapiens) (UniProt P33261); test: Cytochrome P450 Family 2 Subfamily C Member 19 (CYP2C19) small molecule antagonists: luciferase reporter qHTS assay (AID 1671197); further: nearly all actives have a fitted effect of over 65% in size; further: potency means the concentration at half of the fitted maximal effect
Cytochrome P450 2C19 (Homo sapiens), sequence (P33261 whole entry, looked up): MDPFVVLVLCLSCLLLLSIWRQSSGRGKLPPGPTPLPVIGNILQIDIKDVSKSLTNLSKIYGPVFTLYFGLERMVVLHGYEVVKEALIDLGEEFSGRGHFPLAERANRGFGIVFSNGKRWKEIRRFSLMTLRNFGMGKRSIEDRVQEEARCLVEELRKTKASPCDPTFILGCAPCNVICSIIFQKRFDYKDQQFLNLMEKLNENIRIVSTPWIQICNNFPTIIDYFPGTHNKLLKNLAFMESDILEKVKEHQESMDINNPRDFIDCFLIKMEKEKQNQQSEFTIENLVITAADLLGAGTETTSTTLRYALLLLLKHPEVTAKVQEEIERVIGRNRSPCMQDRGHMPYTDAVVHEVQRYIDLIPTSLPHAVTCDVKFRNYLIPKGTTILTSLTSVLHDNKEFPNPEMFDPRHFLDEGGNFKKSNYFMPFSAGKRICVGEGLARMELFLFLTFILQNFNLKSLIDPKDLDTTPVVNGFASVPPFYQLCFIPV
In short: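 Inhibition of CYP2C19 was scored from loss of luminescence in a P450-Glo proluciferin substrate assay, NADPH-started and run 1 h at 37C, with ketoconazole as positive control.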

SMILES	Potency [1]	Potency [2]	outcome [3]	Potency [4]	Potency [5]	max activation [6]	Potency [7]	Potency [8]	Potency [9]	Potency [10]	Potency [6]
CCCCNC(=O)NS(=O)(=O)c1ccc(N)cc1	inactive	inactive	inactive	inactive	inactive	-2.23% (inactive)	inactive	inactive	inactive	inactive	
Nc1cccc(N)c1	inactive	inactive	inactive	inactive	54.4 µM (active) and inactive				39.8 µM (active) and 31.3 µM (active) and inactive	56.3 µM (active) and 39.4 µM (active)	
O=C(O)CCCCC1CCSS1 (stereo not given)	inactive	inactive	inactive	inactive	inactive				inactive	49.6 µM (active) and inactive	
O=C1CCCCCN1	inactive	1.73 µM (active) and inactive	inactive	inactive	inactive				inactive	40 µM (active) and inactive	
CN/C(=C\[N+](=O)[O-])NCCSCc1ccc(CN(C)C)o1	inactive	inactive	inactive	inactive	inactive				inactive	inactive	
CCCCCCCCCCCCCCCCCC(=O)OCC(O)CO (stereo not given)	inactive	inactive	inactive	inactive	inactive	0.317% (inactive)	inactive	inactive	inactive	inactive	
NC(=O)N/N=C/c1ccc([N+](=O)[O-])o1	inactive	inactive and 42.4 µM (active) and 29.8 µM (active)	inactive	inactive and 58.4 µM (active)	inactive and 7.7 µM (active)	-4.99% (inactive)	inactive		inactive	inactive and 39.9 µM (active) and 43.6 µM (active)	
CCCCOCCOCCSC#N	inactive	inactive	inactive	inactive	32.3 µM (active) and 26.8 µM (active)				inactive	8.4 µM (active) and inactive	
COC(=O)c1ccc(C=O)cc1	inactive	inactive	inactive	inactive	inactive				inactive	71 µM (active) and inactive	
OCCCc1ccccc1	inactive	inactive	inactive	inactive	inactive				inactive	31.7 µM (active) and inactive	
NCCNc1cccc2ccccc12	inactive	66.9 µM (active) and inactive	inactive	inactive	inactive	-4.28% (inactive)		inactive	5.02 µM (active) and 9.79 µM (active) and 12.3 µM (active)	31.7 µM (active) and 21.9 µM (active) and 12.3 µM (active)	
C=CC(=O)NC(C)(C)CS(=O)(=O)O	inactive	inactive	inactive	inactive	inactive				49.2 µM (active) and inactive	inactive	
CCN1CCCC1=O	inactive	inactive	inactive	inactive	inactive	3.15% (inactive)	inactive	inactive	inactive	inactive	
NC(=O)N1c2ccccc2C=Cc2ccccc21	inactive	inactive	inactive	inactive	54.2 µM (active) and inactive				1.99 µM (active) and inactive	70.6 µM (active) and inactive	
O=[N+]([O-])c1ccc(O)cc1	inactive	56.6 µM (active) and 54.5 µM (active) and 48.6 µM (active)	inactive	56.6 µM (active) and 61.1 µM (active) and 54.5 µM (active)	inactive				inactive	33 µM (active)	
COC(=O)c1ccc(O)cc1	inactive	inactive	inactive	inactive	inactive	-1.51% (inactive)	inactive	inactive	inactive	inactive	
CC(C)(C)NCC(O)c1ccc(O)c(CO)c1 (stereo not given)	inactive	inactive	inactive	inactive	inactive				inactive	inactive	
CCn1cc(C(=O)O)c(=O)c2ccc(C)nc21	inactive	inactive	inactive	inactive	inactive				inactive		
COCCOCCOC	inactive	inactive	inactive	inactive	61.3 µM (active) and inactive				inactive	inactive	
O=C1OC(c2ccc(O)cc2)(c2ccc(O)cc2)c2ccccc21	inactive	30.4 µM (active) and inactive	inactive	inactive	48.2 µM (active) and 27.3 µM (active) and 23.7 µM (active)				71 µM (active) and inactive	28.1 µM (active) and 17.8 µM (active) and 11 µM (active)	
Cc1c(N(C)C)c(=O)n(-c2ccccc2)n1C	inactive	inactive	inactive	inactive	55.4 µM (active) and inactive				inactive	32.2 µM (active) and inactive	
C=C(C)C(N)=O	inactive	inactive	inactive	inactive	inactive				inactive	inactive	

SMILES	Potency [1]	Potency [2]	outcome [3]	Potency [4]	Potency [5]	max activation [6]	Potency [7]	Potency [8]	Potency [9]	Potency [10]	Potency [6]
CC(=O)CCC(C)C	inactive	inactive	inactive	inactive	inactive				inactive	inactive	
C1CNCCN1	inactive	44.6 µM (active) and inactive	inactive	inactive	inactive				32.6 µM (active) and inactive and 2.03 µM (active)	82 µM (active) and inactive and 72.1 µM (active)	
COC(=O)C1CCC(C(=O)OC)CC1 (stereo not given)	inactive	inactive	inactive	inactive	inactive				inactive	inactive	
COc1cc(C=O)ccc1O	inactive	inactive	inactive	inactive	inactive				inactive	inactive	
CC1=C(/C=C/C(C)=C/C=C/C(C)=C/C(=O)O)C(C)(C)CCC1	inactive	68.5 µM (active) and inactive	inactive	inactive	54.5 µM (active) and 61.1 µM (active) and 33.5 µM (active)				inactive	20 µM (active) and 35.5 µM (active)	
CO[C@H]1C=CO[C@@]2(C)Oc3c(C)c(O)c4c(O)c(c(/C=N/N5CCN(C)CC5)c(O)c4c3C2=O)NC(=O)/C(C)=C\C=C[C@H](C)[C@H](O)[C@@H](C)[C@@H](O)[C@@H](C)[C@H](OC(C)=O)[C@@H]1C	inactive	30.8 µM (active) and 34.8 µM (active) and 26.6 µM (active)	inactive	27.4 µM (active) and 34.8 µM (active) and 23.7 µM (active)		-4.8% (inactive)			inactive	35.8 µM (active) and 50.8 µM (active) and 9.77 µM (active)	
CCOCCO	inactive	inactive	inactive	inactive	inactive				inactive	inactive	
Cc1cnc(NC(=O)C2=C(O)c3ccccc3S(=O)(=O)N2C)s1	inactive	61.3 µM (active) and inactive	inactive	inactive					inactive	inactive	
O=c1c(-c2ccc(O)cc2)coc2cc(O)cc(O)c12	inactive	60.1 µM (active) and 48.6 µM (active)	inactive	inactive	47.7 µM (active) and 30.6 µM (active) and 29.8 µM (active)				inactive	55.5 µM (active) and 89.4 µM (active)	
Cc1cccc2ccccc12	inactive	inactive	inactive	inactive	inactive				inactive	inactive and 71 µM (active)	
Cc1cccc(Nc2cc(Cl)nc(SCC(=O)O)n2)c1C	inactive	inactive	inactive	inactive	61.1 µM (active) and inactive				inactive	inactive and 7.76 µM (active)	
CCCCOCCOCCOC(C)=O	inactive	inactive	inactive	inactive	inactive				inactive	inactive	
N[C@@H](Cc1c[nH]c2ccccc12)C(=O)O	inactive	inactive	inactive	inactive	inactive				35.6 µM (active) and inactive	31.8 µM (active) and inactive	
COC1=CC(=O)C[C@@H](C)[C@]12Oc1c(Cl)c(OC)cc(OC)c1C2=O	24.1 µM (active) and 61.1 µM (active)	inactive	inactive	inactive					inactive	70.4 µM (active) and inactive	28.2 µM (active)
COc1ccccc1NC(=O)CC(C)=O	inactive	inactive	inactive	inactive	61.1 µM (active)				inactive	78.5 µM (active) and inactive	
Cc1cccc(C)c1O	inactive	inactive	inactive	inactive	inactive				inactive	72.1 µM (active) and inactive	
C[C@]12C=CC(=O)C=C1CC[C@@H]1[C@@H]2C(=O)C[C@@]2(C)[C@H]1CC[C@]2(O)C(=O)CO	inactive		inactive	inactive							
CC(=O)Oc1ccccc1C(=O)O	inactive	inactive	inactive	inactive	inactive				inactive	79.2 µM (active) and inactive	
CC(=O)c1ccc(S(=O)(=O)NC(=O)NC2CCCCC2)cc1	inactive	inactive	inactive	inactive	inactive				31.6 µM (active) and inactive	inactive	
C=C(C)OC(C)=O	inactive	inactive	inactive	inactive	inactive				13 µM (active) and inactive	inactive	
CN(C)C=O	inactive	inactive	inactive	inactive	inactive				inactive	inactive	
O=C(O)Cc1cccc2ccccc12	inactive		inactive	inactive	inactive	-6.88% (inactive)	inactive	inactive	inactive and 6.33 µM (active)	inactive	
